Laboratory results as given in PubChem BioAssay (NCATS).
Inconclusive results are not listed. Calls of active or inactive are those of the source. Calls follow the shape of the dose curve; as a rule, active = well fitted curve in the direction sought with a large enough effect; inconclusive = small, poorly fitted or top-dose-only effect, or another doubt; inactive = no such curve, though single readings can be large; an effect the other way counts as inactive or inconclusive.

Assays:
[1] = Quantitative High-Throughput drug screen in 47 multiple myeloma cell lines against the NCATS MIPE library collection: INA6_PLB cell viability assay (AID 1918965; also: nearly all actives have a fitted effect of over 55% in size; also: potency is read from the fitted curve at half-maximal effect)
In short: (§1)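 CellTiter-Glo luminescence (ATP) after 48 h compound exposure, 37C/5% CO2; 500 cells/well; MIPE 4.0 approved/investigational drugs pinned in; DMSO = 100%, media only = 0% viability.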

[2] = Quantitative High-Throughput drug screen in 47 multiple myeloma cell lines against the NCATS MIPE library collection: H1112_PLB cell viability assay (AID 1918967; also: nearly all actives have a fitted effect of over 30% in size; also: potency is read from the fitted curve at half-maximal effect)
In short: (§2)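 qHTS of the MIPE 4.0 collection: 500 myeloma cells/well, 48 h drug exposure at 37C in 5% CO2, then CellTiter-Glo for 5 min at room temperature before luminescence reading.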

[3] = Quantitative High-Throughput drug screen in 47 multiple myeloma cell lines against the NCATS MIPE library collection: Karpas25_ECACC cell viability assay (AID 1918968; also: nearly all actives have a fitted effect of over 35% in size; also: potency is read from the fitted curve at half-maximal effect)
In short: as §2

[4] = Quantitative High-Throughput drug screen in 47 multiple myeloma cell lines against the NCATS MIPE library collection: KMS12BM_JCRB cell viability assay (AID 1918971); also: nearly all actives have a fitted effect of over 35% in size; also: potency is read from the fitted curve at half-maximal effect
In short: as §1

[5] = Quantitative High-Throughput drug screen in 47 multiple myeloma cell lines against the NCATS MIPE library collection: NCIH929_DSMZ cell viability assay (AID 1918978); also: nearly all actives have a fitted effect of over 35% in size; also: potency is read from the fitted curve at half-maximal effect
In short: (§3)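 500 cells/well; MIPE 4.0 drugs pin-transferred; 48 h, 37C, 5% CO2. CellTiter-Glo, 5 min RT, luminescence. Controls: DMSO 100%, media 0%.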

[6] = Quantitative High-Throughput drug screen in 47 multiple myeloma cell lines against the NCATS MIPE library collection: OCIMY1_PLB cell viability assay (AID 1918979); also: nearly all actives have a fitted effect of over 35% in size
In short: as §3

[7] = Quantitative High-Throughput drug screen in 47 multiple myeloma cell lines against the NCATS MIPE library collection: MM1S_ATCC cell viability assay (AID 1918980); also: nearly all actives have a fitted effect of over 45% in size; also: potency is read from the fitted curve at half-maximal effect
In short: as §3

[8] = Quantitative High-Throughput drug screen in 47 multiple myeloma cell lines against the NCATS MIPE library collection: LP1_DSMZ cell viability assay (AID 1918982); also: nearly all actives have a fitted effect of over 35% in size; also: potency is read from the fitted curve at half-maximal effect
In short: as §3

[9] = Quantitative High-Throughput drug screen in 47 multiple myeloma cell lines against the NCATS MIPE library collection: KMS28PE_JCRB cell viability assay (AID 1918983); also: nearly all actives have a fitted effect of over 35% in size; also: potency is read from the fitted curve at half-maximal effect
In short: as §3

[10] = Quantitative High-Throughput drug screen in 47 multiple myeloma cell lines against the NCATS MIPE library collection: KMS34_JCRB cell viability assay (AID 1918985); also: nearly all actives have a fitted effect of over 40% in size; also: potency is read from the fitted curve at half-maximal effect
In short: as §3

[11] = Quantitative High-Throughput drug screen in 47 multiple myeloma cell lines against the NCATS MIPE library collection: KMS12PE_JCRB cell viability assay (AID 1918972); also: nearly all actives have a fitted effect of over 30% in size; also: potency is read from the fitted curve at half-maximal effect
In short: as §1

[12] = Quantitative High-Throughput drug screen in 47 multiple myeloma cell lines against the NCATS MIPE library collection: KMS26_JCRB cell viability assay (AID 1918975); also: nearly all actives have a fitted effect of over 45% in size; also: potency is read from the fitted curve at half-maximal effect
In short: as §1

[13] = Quantitative High-Throughput drug screen in 47 multiple myeloma cell lines against the NCATS MIPE library collection: MOLP8_DSMZ cell viability assay (AID 1918977); also: nearly all actives have a fitted effect of over 45% in size; also: potency is read from the fitted curve at half-maximal effect
In short: as §3

[14] = Quantitative High-Throughput drug screen in 47 multiple myeloma cell lines against the NCATS MIPE library collection: KMS27_JCRB cell viability assay (AID 1918970); details: KMS27 myeloma cells, CellTiter-Glo ATP viability, 48 h; viability (% of DMSO): at 45.8 µM (top of the series); also: nearly all actives have a fitted effect of over 30% in size; also: potency is read from the fitted curve at half-maximal effect
In short: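 Myeloma cells (500 per well) were exposed to MIPE 4.0 compounds for 48 h at 37 °C, 5% CO2; viability was read as ATP luminescence with CellTiter-Glo, normalized to DMSO-only (100%) and media-only (0%) wells.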

[15] = Quantitative High-Throughput drug screen in 47 multiple myeloma cell lines against the NCATS MIPE library collection: KMS21BM_JCRB cell viability assay (AID 1918974); details: ATP luminescence, 48 h; viability: at 45.8 µM (top of the series); also: potency is read from the fitted curve at half-maximal effect
In short: as §2

[16] = Quantitative High-Throughput drug screen in 47 multiple myeloma cell lines against the NCATS MIPE library collection: L363_DSMZ cell viability assay (AID 1918984); details: L363 myeloma viability, CellTiter-Glo ATP luminescence, 48 h; viability (% of control): at 45.8 µM (top of the series); also: nearly all actives have a fitted effect of over 40% in size; also: potency is read from the fitted curve at half-maximal effect
In short: as §3

[17] = Quantitative High-Throughput drug screen in 47 multiple myeloma cell lines against the NCATS MIPE library collection: MMM1_PLB cell viability assay (AID 1918976); also: nearly all actives have a fitted effect of over 35% in size; also: potency is read from the fitted curve at half-maximal effect
In short: as §3

[18] = Quantitative High-Throughput drug screen in 47 multiple myeloma cell lines against the NCATS MIPE library collection: MM1R_ATCC cell viability assay (AID 1918981); also: nearly all actives have a fitted effect of over 35% in size; also: potency is read from the fitted curve at half-maximal effect
In short: as §3

Measured: Potency

Cc1ccccc1C(C(=O)NC1CCCCC1)N(C(=O)CNc1ccc(C#N)cc1)c1cccc(F)c1 (stereo not drawn)
active: [4] 2.96 µM
inactive: [1] | [2] | [3] | [5] | [6] | [7] | [8] | [9] | [10]

OC(c1cc(C(F)(F)F)nc2c(C(F)(F)F)cccc12)C1CCCCN1 (stereo not drawn)
active: [1] 23.5 µM | [2] 20.9 µM | [3] 16.6 µM | [4] 26.4 µM | [11] 20.9 µM | [12] 29.6 µM | [13] 23.5 µM | [5] 20.9 µM | [7] 20.9 µM | [8] 18.7 µM | [9] 26.4 µM

CON(C)C(=O)N1N=C(c2cc(F)ccc2F)S[C@]1(CCCN)c1ccccc1
inactive: [1] | [2] | [4] | [12] | [13] | [5] | [6] | [7] | [8] | [9] | [10]
active: [14] 0.001 µM | [11] 0.001 µM

CCC=CC[C@H]1C(=O)CC[C@@H]1CC(=O)OC
inactive: [1] | [2] | [3] | [11] | [15] | [13] | [8] | [9] | [16] | [10]
active: [4] 2.35 µM

CCCCC(C)(C)[C@H](O)C=C[C@H]1[C@H](O)CC(=O)[C@H]1CC=CCCCC(=O)O
active: [1] 23.5 µM | [3] 18.7 µM | [4] 18.7 µM | [12] 16.6 µM | [17] 16.6 µM | [5] 18.7 µM | [7] 14.8 µM | [18] 18.7 µM | [10] 5.9 µM
inactive: [14] | [11]

O=c1cc(-c2ccc(O)c(O)c2)oc2cc(O)cc(O)c12
inactive: [4] | [12] | [18]
active: [1] 26.4 µM | [15] 2.09 µM

C[C@@H](O[C@H]1OCCN(Cc2n[nH]c(=O)[nH]2)[C@@H]1c1ccc(F)cc1)c1cc(C(F)(F)F)cc(C(F)(F)F)c1
active: [1] 20.9 µM | [4] 18.7 µM | [12] 18.7 µM | [8] 23.5 µM | [16] 4.69 µM | [10] 20.9 µM
inactive: [14]

COc1nccc(-c2c(-c3ccc(F)cc3)ncn2C2CCC(O)CC2)n1 (stereo not drawn)
active: [1] 13.2 µM | [4] 20.9 µM | [12] 6.62 µM | [7] 4.69 µM | [18] 18.7 µM

CCCCC[C@H](O)C=C[C@H]1[C@H](O)CC(=O)[C@H]1CC=CCCCC(=O)O
active: [1] 18.7 µM | [3] 20.9 µM | [4] 20.9 µM | [13] 16.6 µM | [7] 20.9 µM | [10] 0.0148 µM
inactive: [14] | [11] | [6] | [18] | [8] | [9]

CC(C)(O)CC(=O)NCCn1ccc2ncnc(Nc3ccc(Oc4cccc(C(F)(F)F)c4)c(Cl)c3)c21
active: [1] 29.6 µM | [3] 23.5 µM | [4] 23.5 µM | [11] 5.9 µM | [12] 26.4 µM | [17] 20.9 µM | [5] 26.4 µM | [7] 0.332 µM | [9] 26.4 µM | [10] 23.5 µM

CN(C)c1ccccc1CN1CCCN(Cc2ccccc2N(C)C)C1c1ccncc1
active: [1] 23.5 µM | [3] 16.6 µM | [4] 16.6 µM | [17] 16.6 µM | [13] 18.7 µM | [5] 14.8 µM | [18] 18.7 µM | [9] 23.5 µM

Cc1cccc2c1CC[C@H](CN1CCC(c3c(Cl)cccc3Cl)CC1)C[C@@H]2O
active: [1] 18.7 µM | [3] 18.7 µM | [4] 16.6 µM

CC(C)(OCc1nn(Cc2ccccc2)c2ccccc12)C(=O)O
active: [4] 0.418 µM | [12] 6.62 µM | [7] 13.2 µM
inactive: [1] | [14] | [11] | [17] | [6] | [10]

CC(C)N(CCCNC(=O)Nc1ccc(C(C)(C)C)cc1)C[C@H]1O[C@@H](n2cc(Br)c3c(N)ncnc32)[C@H](O)[C@H]1O
inactive: [14] | [11] | [16]
active: [1] 18.7 µM | [3] 14.8 µM | [12] 26.4 µM | [17] 18.7 µM | [13] 18.7 µM | [5] 23.5 µM | [7] 23.5 µM | [8] 23.5 µM | [9] 14.8 µM | [10] 20.9 µM
